An excerpt weighted towards active compounds, which were near 4% of everything screened.
C2C12 statin – suppression of simvastatin myotoxicity. rescue of ATP level, % at 7.49 µM. actives 0.78% (n = 330,000). C2C12 myotubes + simvastatin, ATP luminescence, 48 h; scaled: DMSO 0, geranylgeraniol control 100;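 active = mean ATP rescue above about 67%, or every replicate alone reaching that limit, limit read from the data, passing the limit was not always enough; inconclusive = no clear call, values can overlap the other calls; inactive = mean under the limit and some replicate under it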;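 note: myotubes were challenged with 10 µM simvastatin during compound exposure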
EBV LMP1 NFkB – inhibitors of Epstein-Barr LMP1-induced NF-kappaB reporter; LMP1-induced NF-kappaB luciferase reporter cells, luminescence; inhibition, % at 12.5 µM; AID 504558; actives 0.69% (n = 350,000); in the data active = inhibition above about 41%; inconclusive = no clear call, values can overlap the other calls;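 note: 0% = neutral control wells and 100% = reference inhibitor control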
Wnt act – Wnt/beta-catenin pathway activation; Wnt/beta-catenin reporter cell assay, activator, plate reader; activation, % at 9.35 µM; actives 1.2% (n = 300,000); in the data active = activation above about 30%, passing the limit was not always enough; inconclusive = no clear call, values can overlap the other calls;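 note: 0% = neutral control wells and 100% = positive control wells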
esBAF inh – blocks esBAF chromatin remodeling in mouse ES cells; Bmi1-luciferase knock-in reporter, 24 h; 100% = twice the neutral-well signal; reporter increase, % at 12.5 µM; actives 2% (n = 350,000); AID 602393; in the data active = activation above about 40%; inconclusive = no clear call, values can overlap the other calls;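 note: 0% = median of the plate's neutral control wells and 100% = double that signal; a rise in the Bmi1 reporter signal indicates esBAF inhibition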
TRPM1 prom inh – reduces MITF-dependent TRPM1 promoter luciferase signal | SK-MEL-5 TRPM1 promoter luciferase, 24 h | inhibition, % at 12.5 µM | actives 0.83% (n = 330,000) | AID 488899;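 active = mean inhibition across replicates of 60% or more, whatever share of single replicates reaches that level; inconclusive = some that reach 60%, reason not given; inactive = mean inhibition across replicates below 60%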
MITF TRPM1 HTS – increases MITF-driven TRPM1 promoter luciferase signal | actives 0.75% (n = 300,000) | AID 588334 | activation, % at 12.5 µM | SK-MEL-5 TRPM1-promoter luciferase, 24 h; % of positive control, neutral wells = 0;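 active = mean activation of at least 80% with every replicate also reaching 80%; inconclusive = mean reaches 80% but some replicate falls short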;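 note: 0% = neutral control wells and 100% = parthenolide positive control wells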
Starred values were filed as active, the others as inactive; i = inactive; ? = inconclusive; . = no result given; ! = not confirmed by another sample.

SMILES	C2C12 statin	EBV LMP1 NFkB	Wnt act	esBAF inh	TRPM1 prom inh	MITF TRPM1 HTS
CCc1ccc(/C=C2\SC(=S)N(CCCC(=O)NC3=NCCS3)C2=O)cc1	-1.2	45.9*	-8.1	-73.7	.	.
CCOc1ccc2nc(SCc3ccccc3C#N)sc2c1	8.8	-38.0	.	61.0*	-91.6	?
Cn1c(=O)c2c(nc(CN3CCN(C(=O)c4ccco4)CC3)n2Cc2ccc(F)cc2)n(C)c1=O	-19.0	-6.8	.	1.2	-4.8	1.1
CCOC(=O)c1nnn(-c2nonc2-n2cccc2)c1CCl	.	-14.3	.	.	-21.8	23.3
COc1ccc(-c2csc(NC(=O)c3ccoc3C)n2)cc1	.	-8.4	12.6	.	-85.6	86.3*
Fc1cnc(N2CCc3ccccc32)nc1N1CCc2ccccc21	-21.3	-43.6	11.3	47.4*	-32.9	34.8
Cc1onc(-c2ccccc2Cl)c1C(=O)NCCN1CCOCC1	.	29.3	.	.	0.6	2.4
O=C(Oc1ccc(Cl)c2cccnc12)N1CCOCC1	.	-8.3	8.9	-2.3	-0.7	.
COc1ccc(NC(=O)/C(Cl)=C(/Cl)S(=O)Cc2ccccc2Cl)cn1 (stereo unspecified)	.	88.7*	.	.	97.6*	-97.2
COC(=O)c1ccc(NC(=O)CSc2nccn2CCc2ccccc2)cc1	-62.5	-32.5	8.5	45.8*	-56.8	65.5
CCOc1cc(/C=N\Nc2ccc([N+](=O)[O-])cc2)ccc1OCC(=O)Nc1ccc(C)c(C)c1	102.6*	-7.7	-4.1	-7.3	2.2	-1.4
CN1C(=O)c2cc(NC(=O)c3ccc(Cl)cc3)ccc2OC[C@@H]2O[C@@H](CC(=O)NCc3cccc(F)c3)CC[C@H]21	-78.5	.	.	-5.6	.	.
O=C(Nc1ccnn1C1CCN(Cc2ccccc2)CC1)C1CCOC1 (stereo unspecified)	2.8	5.9	1.9	-7.1	0.5	0.1
O=C(Nc1ccc2c(c1)OCO2)c1ccc(Cl)cc1Cl	0.9	-16.0	6.3	-23.0	-60.1	63.6
COc1ccccc1N1CCN(CCCNC(=O)C2CCCN(c3ncnc4c3nc3n4CCCCC3)C2)CC1 (stereo unspecified)	1.9	66.0*	-3.8	-4.7	-9.9	11.8
O=C(CCSc1ccc(Cl)cc1)N1CCN(c2ncccn2)CC1	13.6	-32.3	.	42.1*	-46.5	37.3
C/C(=N\OC(=O)c1ccc(F)cc1)c1sc(-c2ccc(Cl)cc2)nc1C	-2.1	-8.7	51.0*	?	-63.2	71.6
O=C1CC(SC(=Nc2ccccc2)Nc2ccccc2)C(=O)N1c1cccc2ccccc12 (stereo unspecified)	120.2*	-3.9	.	10.4	-3.5	-1.3
COc1ccc(C(=O)Nc2cccc3ccccc23)cc1	32.9	-9.3	-0.3	51.9*	-37.7	.
Nc1cc(Cl)ccc1C(=O)OCC(=O)N1CCCCCC1	-9.9	-13.9	8.5	52.7*	-77.6	72.9
CCCCCCC(=O)N1CCN(c2cc3c(cc2F)c(=O)c(C(=O)O)cn3CC)CC1	153.2*	3.6	.	13.4	2.6	-4.1
CN1c2ccc(-c3ccccc3)cc2[C@@H]2[C@@H](CCN2S(=O)(=O)c2ccccc2F)[C@H]1CO	-13.2	.	.	3.1	.	.
CCn1c(=S)sc2c(=O)n(CC(=O)Nc3ccc(C(C)=O)cc3)c(C)nc21	1.6	7.2	-2.3	0.2	9.6	-5.1
Cc1ccc(Br)cc1S(=O)(=O)Nc1cccnc1	4.2	6.7	1.6	1.4	0.8	0.9
CC1(C)CC(N2CCCC2)=CC(=[N+]2CCCCC2)C1	.	16.5	1.9	.	32.5	-30.2
SMILES	C2C12 statin	EBV LMP1 NFkB	Wnt act	esBAF inh	TRPM1 prom inh	MITF TRPM1 HTS
Cc1cc(NS(=O)(=O)c2ccc(NC(=O)Nc3ccc4c(c3)OCO4)cc2)no1	-8.6	-21.6	.	41.9*	-27.7	27.6
COc1ccc(-c2cc(C(=O)OCC(=O)c3ccc(C)c([N+](=O)[O-])c3)c3ccccc3n2)cc1	.	-3.7	1.7	.	-29.3	30.3
COc1ccc(/C=N/Nc2nncc3ccccc23)cc1	-44.2	-4.2	.	-36.7	5.4	1.0
O=C(CCl)Oc1ccc2occ(C(=O)c3cccs3)c2c1	39.7	-3.4	.	93.4*	-42.4	44.3
CCC(C)C(NC(=O)c1ccccc1NC(=O)c1ccc(C)cc1)C(=O)O (stereo unspecified)	.	8.1	6.7	.	-13.8	7.7
CCC(=O)c1coc2ccc(O)cc12	.	30.5	.	.	-4.1	0.8
O=C(NC1CCCCCCC1)c1ccc(F)cc1	18.4	-35.4	29.0	-3.7	-64.2	59.1
CCCCCCCCCCn1ccc(=N)cc1	.	29.3	-16.1	.	76.9*	.
c1ccc(-c2cccc(-c3ccccn3)n2)nc1	.	52.9*	-5.8	.	52.5	-53.0
COc1ccc(CN2C(=O)c3cccnc3C2Nc2cc(Cl)ccc2OC)cc1 (stereo unspecified)	17.6	65.8*	.	-7.9	-2.0	3.4
Cn1c(SCc2ccc(C#N)cc2Cl)nc2ccccc21	8.2	-45.1	.	87.5*	-81.9	?
O=[N+]([O-])c1cccc(C=NNc2ccccc2)c1	-0.8	-67.5	-2.6	?	-61.0	60.8
O=C(Nc1ccc(S(=O)(=O)N2CCCCCC2)cc1)c1[nH]ncc1[N+](=O)[O-]	19.5	1.6	19.5	18.7	70.2*	-69.2
COc1ccccc1-c1cnc(C(O)c2cccc(CN3CCCCC3)c2)[nH]1 (stereo unspecified)	-7.9	.	-7.4	1.9	.	.
COc1cc(NS(=O)(=O)c2ccc(N/C=C(\C=O)c3nc4ccccc4o3)cc2)nc(OC)n1	5.1	2.8	-4.7	-6.2	2.6	-1.0
O=C(Nc1nccs1)C(Br)C(Br)c1ccccc1 (stereo unspecified)	-37.6	-8.8	37.1*	14.1	.	54.1
COc1ccccc1CNC(=O)c1cc2ccccc2oc1=O	.	-0.1	4.4	.	-8.5	10.4
Cc1ccc(-c2n[nH]c(=O)c3ccccc23)cc1S(=O)(=O)N(C)C	0.3	1.1	-4.0	0.7	-4.2	.
CC(C)Cc1cc(C(=O)Nc2ccc3c(c2)OCO3)no1	9.5	-38.1	58.4*	33.5	-51.8	58.0
Cc1nn(-c2cccc([N+](=O)[O-])c2)c(N)c1-c1ccccc1	-3.4	-11.0	14.9	65.9*	-91.7	92.2*
CC(=O)Cc1nsc(NC(=O)c2cccc(F)c2)n1	-5.0	-18.2	.	61.1*	-13.4	17.7
COc1cccc(CNc2ccccc2O)c1OCc1ccccc1F	96.1*	4.2	1.2	-5.9	7.9	-7.7
Cc1ccc(CNC(=O)COC(=O)CSc2ccc(Br)cc2C)cc1	4.0	0.9	.	-4.6	-3.2	5.3
Cc1cccc(Nc2cc(C)c3c(O)cccc3n2)c1C	3.6	-27.5	19.7	60.3*	-46.2	36.4

High-throughput results as filed in PubChem.
